Common to all, as to assay: DAPPL (digital affinity profiling via proximity ligation, sequencing); 10 mM Tris-HCl pH 7.5, 50 mM NaCl, 1 mM DTT, 4% glycerol, room temperature, 30 min; GST-TFs on glutathione beads, 16-mer random dsDNA library, 0.1% formaldehyde crosslink after washing; high values mean tight binding
One experiment has as its target T1, FLI1 (Homo sapiens, UniProt Q01543 1-452).
T1 sequence: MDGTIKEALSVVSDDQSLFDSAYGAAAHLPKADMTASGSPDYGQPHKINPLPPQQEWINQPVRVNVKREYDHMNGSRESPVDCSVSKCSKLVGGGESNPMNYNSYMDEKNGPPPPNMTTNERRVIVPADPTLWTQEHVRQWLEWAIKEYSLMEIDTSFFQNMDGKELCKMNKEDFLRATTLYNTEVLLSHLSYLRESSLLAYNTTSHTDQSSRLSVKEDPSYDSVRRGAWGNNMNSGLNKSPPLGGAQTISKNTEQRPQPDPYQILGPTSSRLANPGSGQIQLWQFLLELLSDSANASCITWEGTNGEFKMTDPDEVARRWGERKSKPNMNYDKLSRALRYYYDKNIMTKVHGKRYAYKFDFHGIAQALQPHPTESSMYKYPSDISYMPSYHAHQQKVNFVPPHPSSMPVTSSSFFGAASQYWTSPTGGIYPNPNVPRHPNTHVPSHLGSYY
Particulars: protein: recombinant; tags: N-terminal GST; dsDNA, one strand shown. An outline of the steps: (§1)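 Yeast served to express human transcription factors as GST fusions, which were then captured on glutathione beads and labelled with DNA barcodes. Pooled with a tag-only sample, they were incubated with 200 nmole of a 16-mer random double-stranded DNA library for 30 min at room temperature in Tris/NaCl/DTT/glycerol buffer, washed, crosslinked with 0.1% formaldehyde, ligated by proximity, amplified by PCR and sequenced. Dividing each hexamer's read frequency for a factor by its frequency for the tag-only sample gives the binding signal.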

For a further experiment, the target named is T2, ELK1 (Homo sapiens, UniProt P19419 1-428).
T2 sequence: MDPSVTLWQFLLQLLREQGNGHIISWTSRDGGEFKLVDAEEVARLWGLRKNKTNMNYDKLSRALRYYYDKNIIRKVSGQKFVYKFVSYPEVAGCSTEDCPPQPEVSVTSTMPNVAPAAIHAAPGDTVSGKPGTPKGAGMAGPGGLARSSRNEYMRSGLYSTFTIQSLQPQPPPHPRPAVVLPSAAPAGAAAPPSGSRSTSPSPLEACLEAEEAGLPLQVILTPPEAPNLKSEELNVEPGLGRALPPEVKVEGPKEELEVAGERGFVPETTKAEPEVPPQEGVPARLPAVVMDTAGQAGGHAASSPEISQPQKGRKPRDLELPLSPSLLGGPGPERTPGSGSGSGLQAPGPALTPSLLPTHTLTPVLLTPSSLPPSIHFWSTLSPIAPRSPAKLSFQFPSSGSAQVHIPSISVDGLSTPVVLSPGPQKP
The note with it: protein: recombinant; tags: N-terminal GST; dsDNA, one strand shown. An outline of the steps: as §1

The target of a further experiment is T3, GABPA (Homo sapiens, UniProt Q06546 1-454).
T3 sequence: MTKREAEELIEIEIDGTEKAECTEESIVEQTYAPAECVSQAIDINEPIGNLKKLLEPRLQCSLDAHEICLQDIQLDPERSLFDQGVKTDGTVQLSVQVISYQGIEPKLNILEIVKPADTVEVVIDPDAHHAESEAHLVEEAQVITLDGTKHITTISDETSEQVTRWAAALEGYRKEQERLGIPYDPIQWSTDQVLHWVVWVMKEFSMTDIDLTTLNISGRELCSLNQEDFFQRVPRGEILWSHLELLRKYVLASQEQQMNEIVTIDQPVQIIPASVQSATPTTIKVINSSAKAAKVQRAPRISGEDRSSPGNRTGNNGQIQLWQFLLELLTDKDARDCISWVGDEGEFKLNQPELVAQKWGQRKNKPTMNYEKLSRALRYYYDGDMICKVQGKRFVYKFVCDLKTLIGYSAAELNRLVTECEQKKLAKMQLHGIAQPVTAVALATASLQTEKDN
Particulars: protein: recombinant; tags: N-terminal GST; dsDNA, one strand shown. The method, boiled down: as §1

A further experiment concerns the target T4, ERG (Homo sapiens, UniProt P11308 1-479).
T4 sequence: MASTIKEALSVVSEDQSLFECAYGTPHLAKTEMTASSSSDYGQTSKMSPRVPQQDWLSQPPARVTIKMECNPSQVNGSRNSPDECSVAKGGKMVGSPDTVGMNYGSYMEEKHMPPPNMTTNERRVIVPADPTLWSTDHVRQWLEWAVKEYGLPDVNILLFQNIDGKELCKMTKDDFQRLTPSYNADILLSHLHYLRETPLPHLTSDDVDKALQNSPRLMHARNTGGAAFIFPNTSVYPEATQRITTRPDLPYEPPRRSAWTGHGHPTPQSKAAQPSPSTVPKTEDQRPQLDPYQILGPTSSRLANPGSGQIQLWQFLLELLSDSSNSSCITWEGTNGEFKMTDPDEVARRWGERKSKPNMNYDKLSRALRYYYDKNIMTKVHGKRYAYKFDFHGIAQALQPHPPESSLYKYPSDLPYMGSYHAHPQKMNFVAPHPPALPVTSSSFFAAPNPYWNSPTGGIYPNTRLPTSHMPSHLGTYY
Particulars: protein: recombinant; tags: N-terminal GST; dsDNA, one strand shown. An outline of the steps: as §1

In the next experiment the target is ELF1 (Homo sapiens, UniProt P32519 1-619). Particulars: protein: recombinant; tags: N-terminal GST; dsDNA, one strand shown. An outline of the steps: as §1
ELF1, sequence (P32519 whole entry): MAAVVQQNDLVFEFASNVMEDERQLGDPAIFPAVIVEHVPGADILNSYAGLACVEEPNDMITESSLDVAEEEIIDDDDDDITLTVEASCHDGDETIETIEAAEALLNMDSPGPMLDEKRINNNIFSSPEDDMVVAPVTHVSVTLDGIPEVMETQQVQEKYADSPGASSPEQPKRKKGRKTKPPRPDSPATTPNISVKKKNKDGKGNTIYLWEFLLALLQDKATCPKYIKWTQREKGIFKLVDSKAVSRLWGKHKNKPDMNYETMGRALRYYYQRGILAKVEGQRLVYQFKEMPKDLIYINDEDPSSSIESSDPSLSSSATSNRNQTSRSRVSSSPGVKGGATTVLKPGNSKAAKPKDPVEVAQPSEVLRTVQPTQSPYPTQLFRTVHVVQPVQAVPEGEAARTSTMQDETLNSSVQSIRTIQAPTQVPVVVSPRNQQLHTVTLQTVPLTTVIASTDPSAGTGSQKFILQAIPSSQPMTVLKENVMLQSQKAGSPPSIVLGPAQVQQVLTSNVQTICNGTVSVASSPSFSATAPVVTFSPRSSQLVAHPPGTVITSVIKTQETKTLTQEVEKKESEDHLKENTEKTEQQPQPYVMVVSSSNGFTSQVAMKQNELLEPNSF
The target of another experiment is T5, EHF (Homo sapiens, UniProt Q9NZC4 1-300).
T5 sequence: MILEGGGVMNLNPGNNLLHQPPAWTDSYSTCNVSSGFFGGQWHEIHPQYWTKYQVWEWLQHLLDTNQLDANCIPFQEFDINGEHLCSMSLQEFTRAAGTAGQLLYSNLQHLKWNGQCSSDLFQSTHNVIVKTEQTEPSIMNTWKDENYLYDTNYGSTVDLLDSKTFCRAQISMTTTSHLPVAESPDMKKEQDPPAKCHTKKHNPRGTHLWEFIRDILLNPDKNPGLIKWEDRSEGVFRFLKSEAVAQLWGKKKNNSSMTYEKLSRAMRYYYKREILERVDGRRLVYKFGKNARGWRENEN
The note with it: protein: recombinant; tags: N-terminal GST; dsDNA, one strand shown. The method, boiled down: as §1

The target in a further experiment is SPI1 (Homo sapiens, UniProt P17947 1-270). The note with it: protein: recombinant; tags: N-terminal GST; dsDNA, one strand shown. The method, boiled down: as §1
For a further experiment, the target named is SPIB (Homo sapiens, UniProt Q01892 1-262). The note with it: protein: recombinant; tags: N-terminal GST; dsDNA, one strand shown. The method, boiled down:
as §1

The target in the next experiment is T6, ELK3 (Homo sapiens, UniProt P41970 1-407).
T6 sequence: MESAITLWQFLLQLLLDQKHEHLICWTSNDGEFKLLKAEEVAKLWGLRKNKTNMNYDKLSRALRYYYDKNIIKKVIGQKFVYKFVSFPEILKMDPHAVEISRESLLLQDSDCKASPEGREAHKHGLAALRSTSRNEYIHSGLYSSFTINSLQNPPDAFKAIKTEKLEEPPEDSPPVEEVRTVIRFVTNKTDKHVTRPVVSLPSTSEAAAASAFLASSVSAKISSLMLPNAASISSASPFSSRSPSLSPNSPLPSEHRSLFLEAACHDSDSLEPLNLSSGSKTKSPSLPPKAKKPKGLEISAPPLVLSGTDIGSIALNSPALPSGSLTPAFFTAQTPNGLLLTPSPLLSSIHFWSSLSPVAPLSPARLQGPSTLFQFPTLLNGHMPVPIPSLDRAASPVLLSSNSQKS
Particulars: protein: recombinant; tags: N-terminal GST; dsDNA, one strand shown. An outline of the steps:
as §1

The next experiment concerns the target T7, FEV (Homo sapiens, UniProt Q99581 1-238).
T7 sequence: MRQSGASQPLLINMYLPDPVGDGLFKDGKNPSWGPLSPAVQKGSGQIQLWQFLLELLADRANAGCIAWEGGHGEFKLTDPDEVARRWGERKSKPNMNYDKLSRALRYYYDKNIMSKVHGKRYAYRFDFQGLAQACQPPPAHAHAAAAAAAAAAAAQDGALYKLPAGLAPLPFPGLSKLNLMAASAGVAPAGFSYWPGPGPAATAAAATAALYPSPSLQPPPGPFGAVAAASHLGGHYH
The note with it: protein: recombinant; tags: N-terminal GST; dsDNA, one strand shown. The method, boiled down: as §1

For the next experiment, the target named is ETV5 (Homo sapiens, UniProt P41161 1-510). The note with it: protein: recombinant; tags: N-terminal GST; dsDNA, one strand shown. The method, boiled down: as §1
ETV5, sequence (P41161 whole entry): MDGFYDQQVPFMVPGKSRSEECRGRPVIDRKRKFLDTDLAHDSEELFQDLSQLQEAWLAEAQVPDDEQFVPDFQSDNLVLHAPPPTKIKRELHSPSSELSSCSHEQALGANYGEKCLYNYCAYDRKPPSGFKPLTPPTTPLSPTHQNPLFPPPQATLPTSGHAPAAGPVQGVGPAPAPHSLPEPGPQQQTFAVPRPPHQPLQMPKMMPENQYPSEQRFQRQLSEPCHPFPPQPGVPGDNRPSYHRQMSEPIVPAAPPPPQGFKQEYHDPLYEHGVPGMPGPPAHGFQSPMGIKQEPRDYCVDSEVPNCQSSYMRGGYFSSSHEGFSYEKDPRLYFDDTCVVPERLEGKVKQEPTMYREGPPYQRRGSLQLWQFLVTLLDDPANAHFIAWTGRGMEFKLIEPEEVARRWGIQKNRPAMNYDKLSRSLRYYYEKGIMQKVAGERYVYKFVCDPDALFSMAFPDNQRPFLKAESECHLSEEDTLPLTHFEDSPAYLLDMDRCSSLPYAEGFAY
In a further experiment the target is HSF1 (Homo sapiens, UniProt Q00613 1-529). The note with it: protein: recombinant; tags: N-terminal GST; chain copies: 3; dsDNA, one strand shown. The method, boiled down:
as §1

Another experiment deals with T8, SPIC (Homo sapiens, UniProt Q8N5J4 1-248).
T8 sequence: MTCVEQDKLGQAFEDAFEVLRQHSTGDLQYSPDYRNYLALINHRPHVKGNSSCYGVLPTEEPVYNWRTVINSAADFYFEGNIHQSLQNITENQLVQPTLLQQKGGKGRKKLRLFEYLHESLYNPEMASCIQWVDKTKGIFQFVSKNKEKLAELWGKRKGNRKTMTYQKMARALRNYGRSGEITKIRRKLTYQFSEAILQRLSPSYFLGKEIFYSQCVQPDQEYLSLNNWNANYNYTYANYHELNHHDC
Particulars: protein: recombinant; tags: N-terminal GST; dsDNA, one strand shown. An outline of the steps: as §1

The target in a further experiment is ELF4 (Homo sapiens, UniProt Q99607 1-663). Particulars: protein: recombinant; tags: N-terminal GST; dsDNA, one strand shown. An outline of the steps:
as §1

For the next experiment, the target named is T9, ELK4 (Homo sapiens, UniProt P28324-2 1-405).
T9 sequence: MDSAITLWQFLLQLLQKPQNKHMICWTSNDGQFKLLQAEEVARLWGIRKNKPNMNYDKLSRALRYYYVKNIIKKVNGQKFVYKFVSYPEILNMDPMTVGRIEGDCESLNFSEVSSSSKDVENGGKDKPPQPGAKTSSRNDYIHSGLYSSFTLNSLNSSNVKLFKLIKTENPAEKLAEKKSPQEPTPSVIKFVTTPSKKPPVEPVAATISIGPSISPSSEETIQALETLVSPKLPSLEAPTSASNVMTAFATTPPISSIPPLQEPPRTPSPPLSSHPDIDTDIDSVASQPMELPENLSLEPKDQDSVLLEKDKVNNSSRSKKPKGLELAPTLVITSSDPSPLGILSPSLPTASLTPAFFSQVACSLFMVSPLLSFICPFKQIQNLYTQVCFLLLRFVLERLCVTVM
Particulars: protein: recombinant; tags: N-terminal GST; dsDNA, one strand shown. An outline of the steps: as §1

A further experiment deals with T10, ETV2 (Homo sapiens, UniProt O00321 1-342).
T10 sequence: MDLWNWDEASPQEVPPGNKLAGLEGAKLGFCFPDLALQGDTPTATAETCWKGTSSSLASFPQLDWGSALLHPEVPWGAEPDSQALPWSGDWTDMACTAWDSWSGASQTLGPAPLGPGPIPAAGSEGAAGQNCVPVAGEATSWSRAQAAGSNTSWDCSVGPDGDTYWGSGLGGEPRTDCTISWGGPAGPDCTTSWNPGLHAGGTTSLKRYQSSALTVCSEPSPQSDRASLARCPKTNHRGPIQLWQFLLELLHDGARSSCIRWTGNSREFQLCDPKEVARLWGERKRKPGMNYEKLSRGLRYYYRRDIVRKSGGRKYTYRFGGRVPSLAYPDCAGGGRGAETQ
Particulars: protein: recombinant; tags: N-terminal GST; dsDNA, one strand shown. An outline of the steps: as §1

The target in the next experiment is T11, ELF3 (Homo sapiens, UniProt P78545 1-371).
T11 sequence: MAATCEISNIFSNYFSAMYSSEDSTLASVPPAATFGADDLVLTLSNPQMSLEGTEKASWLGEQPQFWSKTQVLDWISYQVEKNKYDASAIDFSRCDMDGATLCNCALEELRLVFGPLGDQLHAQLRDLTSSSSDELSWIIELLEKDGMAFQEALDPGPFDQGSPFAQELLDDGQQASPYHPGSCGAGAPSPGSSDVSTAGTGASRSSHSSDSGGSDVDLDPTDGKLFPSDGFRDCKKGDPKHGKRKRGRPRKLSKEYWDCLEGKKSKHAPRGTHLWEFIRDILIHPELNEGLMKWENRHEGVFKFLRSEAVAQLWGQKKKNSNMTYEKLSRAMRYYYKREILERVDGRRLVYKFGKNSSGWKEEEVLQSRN
Particulars: protein: recombinant; tags: N-terminal GST; dsDNA, one strand shown. The method, boiled down: as §1

In a further experiment the target is CRX (Homo sapiens, UniProt O43186 1-299). The note with it: protein: recombinant; tags: N-terminal GST; dsDNA, one strand shown. An outline of the steps: as §1
CRX, sequence (O43186 whole entry): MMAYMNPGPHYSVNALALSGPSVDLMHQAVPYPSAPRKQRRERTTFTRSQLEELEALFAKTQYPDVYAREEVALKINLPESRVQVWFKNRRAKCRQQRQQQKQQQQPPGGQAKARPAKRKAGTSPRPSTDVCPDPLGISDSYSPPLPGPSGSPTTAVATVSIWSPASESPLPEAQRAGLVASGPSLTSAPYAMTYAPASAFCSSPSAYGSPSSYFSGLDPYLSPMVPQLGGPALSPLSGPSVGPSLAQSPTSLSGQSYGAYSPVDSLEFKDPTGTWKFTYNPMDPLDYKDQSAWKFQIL
The target in the next experiment is ETV1 (Homo sapiens, UniProt P50549 1-477). The note with it: protein: recombinant; tags: N-terminal GST; dsDNA, one strand shown. An outline of the steps:
as §1

ELF4, sequence (Q99607 whole entry): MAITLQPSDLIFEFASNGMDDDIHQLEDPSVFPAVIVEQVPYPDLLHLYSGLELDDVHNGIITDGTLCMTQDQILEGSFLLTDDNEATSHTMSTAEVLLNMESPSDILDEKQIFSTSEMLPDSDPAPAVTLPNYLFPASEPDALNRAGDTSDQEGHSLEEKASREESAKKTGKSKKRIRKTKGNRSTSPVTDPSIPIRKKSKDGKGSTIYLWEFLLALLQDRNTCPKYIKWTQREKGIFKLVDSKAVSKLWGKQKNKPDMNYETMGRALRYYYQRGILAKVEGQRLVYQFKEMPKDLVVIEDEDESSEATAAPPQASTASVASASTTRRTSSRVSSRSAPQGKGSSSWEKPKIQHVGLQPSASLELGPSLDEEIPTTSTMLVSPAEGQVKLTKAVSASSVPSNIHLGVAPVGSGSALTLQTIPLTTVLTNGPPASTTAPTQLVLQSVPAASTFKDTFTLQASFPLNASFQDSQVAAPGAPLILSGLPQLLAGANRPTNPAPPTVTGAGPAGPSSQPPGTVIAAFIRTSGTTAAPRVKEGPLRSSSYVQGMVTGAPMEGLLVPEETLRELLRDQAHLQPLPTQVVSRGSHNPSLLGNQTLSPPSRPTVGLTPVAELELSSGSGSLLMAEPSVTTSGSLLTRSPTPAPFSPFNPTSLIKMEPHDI
HSF1, sequence (Q00613 whole entry): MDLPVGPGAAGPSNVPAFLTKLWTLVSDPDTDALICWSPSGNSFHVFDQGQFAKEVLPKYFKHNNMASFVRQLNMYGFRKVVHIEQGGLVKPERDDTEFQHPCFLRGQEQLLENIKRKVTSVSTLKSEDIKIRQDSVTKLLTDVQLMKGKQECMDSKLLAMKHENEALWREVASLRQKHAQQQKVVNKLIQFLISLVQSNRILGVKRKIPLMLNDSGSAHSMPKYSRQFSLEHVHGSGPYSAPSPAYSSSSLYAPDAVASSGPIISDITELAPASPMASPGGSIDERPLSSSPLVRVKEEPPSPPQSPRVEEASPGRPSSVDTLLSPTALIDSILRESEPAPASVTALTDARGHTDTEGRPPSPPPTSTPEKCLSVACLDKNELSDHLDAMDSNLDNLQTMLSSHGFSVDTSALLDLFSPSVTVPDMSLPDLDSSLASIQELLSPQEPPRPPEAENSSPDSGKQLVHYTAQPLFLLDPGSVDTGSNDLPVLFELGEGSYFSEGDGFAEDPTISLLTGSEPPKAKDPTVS
ETV1, sequence (P50549 whole entry): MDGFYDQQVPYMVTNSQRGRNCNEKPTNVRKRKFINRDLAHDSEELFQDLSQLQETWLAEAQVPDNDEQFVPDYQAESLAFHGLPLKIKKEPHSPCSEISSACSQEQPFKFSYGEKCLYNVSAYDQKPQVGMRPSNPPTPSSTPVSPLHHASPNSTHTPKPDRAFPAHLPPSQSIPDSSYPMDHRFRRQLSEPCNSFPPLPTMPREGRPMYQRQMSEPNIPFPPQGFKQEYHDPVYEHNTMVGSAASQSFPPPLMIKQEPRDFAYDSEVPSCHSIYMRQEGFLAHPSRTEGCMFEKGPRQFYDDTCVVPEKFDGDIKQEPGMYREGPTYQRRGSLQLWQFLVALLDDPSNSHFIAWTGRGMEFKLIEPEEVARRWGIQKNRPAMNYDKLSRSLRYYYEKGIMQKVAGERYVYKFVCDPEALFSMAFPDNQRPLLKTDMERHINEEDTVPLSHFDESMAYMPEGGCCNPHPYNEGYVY
SPIB, sequence (Q01892 whole entry): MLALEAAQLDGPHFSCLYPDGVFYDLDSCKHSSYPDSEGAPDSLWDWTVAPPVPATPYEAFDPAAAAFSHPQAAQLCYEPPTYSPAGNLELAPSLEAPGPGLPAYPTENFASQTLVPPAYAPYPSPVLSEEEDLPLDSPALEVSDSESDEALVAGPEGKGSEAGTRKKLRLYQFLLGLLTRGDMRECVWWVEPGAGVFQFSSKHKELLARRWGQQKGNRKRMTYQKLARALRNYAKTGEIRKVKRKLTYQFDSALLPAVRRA

Consider ATATAT, for which the binding signal with FLI1 is 1.47 fold enrichment (6-mer frequency, TF over GST control); in the experiment with ELK1, 1.38 fold enrichment (6-mer frequency, TF over GST control); with GABPA, 1.44 fold enrichment (6-mer frequency, TF over GST control); with ERG, 1.38 fold enrichment (6-mer frequency, TF over GST control); with ELF1, 1.47 fold enrichment (6-mer frequency, TF over GST control); with EHF, 1.4 fold enrichment (6-mer frequency, TF over GST control). The binding signal with SPI1 was 1.37 fold enrichment (6-mer frequency, TF over GST control); with SPIB it was 1.42 fold enrichment (6-mer frequency, TF over GST control); in the experiment with ELK3, 1.4 fold enrichment (6-mer frequency, TF over GST control); in the experiment with FEV it was 1.41 fold enrichment (6-mer frequency, TF over GST control); with ETV5, 1.42 fold enrichment (6-mer frequency, TF over GST control); with HSF1 it was 1.31 fold enrichment (6-mer frequency, TF over GST control). Also, the binding signal was 1.51 fold enrichment (6-mer frequency, TF over GST control) with SPIC; 1.38 fold enrichment (6-mer frequency, TF over GST control) in the experiment with ELF4; 1.55 fold enrichment (6-mer frequency, TF over GST control) with ELK4; 1.31 fold enrichment (6-mer frequency, TF over GST control) with ETV2; 1.64 fold enrichment (6-mer frequency, TF over GST control) in the experiment with ELF3; 1.46 fold enrichment (6-mer frequency, TF over GST control) in the experiment with CRX. The binding signal with ETV1 is 1.33 fold enrichment (6-mer frequency, TF over GST control).

For the origin of these results see article PMC7862700, “An all-to-all approach to the identification of sequence-specific readers for epigenetic DNA modifications on cytosine”.
